# What was measured:
# Experiment in all cases: DAPPL (digital affinity profiling via proximity ligation, sequencing); 10 mM Tris-HCl pH 7.5, 50 mM NaCl, 1 mM DTT, 4% glycerol, room temperature, 30 min; GST-TFs on glutathione beads, 16-mer random dsDNA library, 0.1% formaldehyde crosslink after washing; high values mean tight binding
# Details in all cases: protein: recombinant; tags: N-terminal GST; dsDNA, one strand shown
# ERF = target: T1, ERF (Homo sapiens, UniProt P50548 1-548)
# T1 sequence: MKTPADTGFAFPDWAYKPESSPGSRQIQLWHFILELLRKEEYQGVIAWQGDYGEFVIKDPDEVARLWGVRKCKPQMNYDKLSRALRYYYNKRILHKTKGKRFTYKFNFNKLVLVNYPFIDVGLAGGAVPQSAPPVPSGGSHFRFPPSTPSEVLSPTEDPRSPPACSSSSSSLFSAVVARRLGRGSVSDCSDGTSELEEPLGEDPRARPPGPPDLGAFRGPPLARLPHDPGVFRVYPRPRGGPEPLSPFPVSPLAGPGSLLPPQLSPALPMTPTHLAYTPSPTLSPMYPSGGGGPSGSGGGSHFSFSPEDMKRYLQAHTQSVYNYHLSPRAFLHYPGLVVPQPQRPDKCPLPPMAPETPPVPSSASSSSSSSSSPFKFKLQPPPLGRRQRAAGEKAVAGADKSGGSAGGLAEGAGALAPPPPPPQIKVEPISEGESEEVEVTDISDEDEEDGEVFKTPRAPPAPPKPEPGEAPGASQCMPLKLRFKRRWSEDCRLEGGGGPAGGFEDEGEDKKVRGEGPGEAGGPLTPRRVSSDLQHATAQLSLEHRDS
# Method in brief: (§1)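 Binding signal is defined as a hexamer's read frequency for one factor over its frequency for the tag-only sample. To obtain reads, GST-fused human transcription factors were expressed in yeast, captured on glutathione beads, barcoded with DNA and pooled with that sample. Pools met 200 nmole of a 16-mer random double-stranded DNA library in Tris/NaCl/DTT/glycerol buffer for 30 min at room temperature before washing, 0.1% formaldehyde crosslinking, proximity ligation (BsaI/T4 ligase, 1 h, 37 °C), PCR and Illumina NextSeq500 sequencing.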
# ETV3L = target: T2, ETV3L (Homo sapiens, UniProt Q6ZN32 1-361)
# T2 sequence: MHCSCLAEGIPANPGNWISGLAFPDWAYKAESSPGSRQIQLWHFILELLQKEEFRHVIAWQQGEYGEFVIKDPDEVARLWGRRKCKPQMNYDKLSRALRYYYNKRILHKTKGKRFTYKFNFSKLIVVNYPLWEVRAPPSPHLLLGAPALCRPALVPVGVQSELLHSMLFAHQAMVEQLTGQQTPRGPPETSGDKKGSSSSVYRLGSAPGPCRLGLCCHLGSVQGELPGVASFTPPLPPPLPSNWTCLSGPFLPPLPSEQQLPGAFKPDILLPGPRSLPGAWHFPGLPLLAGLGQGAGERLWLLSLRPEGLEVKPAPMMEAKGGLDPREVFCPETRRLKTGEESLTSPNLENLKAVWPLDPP
# Method in brief: as §1
# ETS2 = target: T3, ETS2 (Homo sapiens, UniProt P15036 1-469)
# T3 sequence: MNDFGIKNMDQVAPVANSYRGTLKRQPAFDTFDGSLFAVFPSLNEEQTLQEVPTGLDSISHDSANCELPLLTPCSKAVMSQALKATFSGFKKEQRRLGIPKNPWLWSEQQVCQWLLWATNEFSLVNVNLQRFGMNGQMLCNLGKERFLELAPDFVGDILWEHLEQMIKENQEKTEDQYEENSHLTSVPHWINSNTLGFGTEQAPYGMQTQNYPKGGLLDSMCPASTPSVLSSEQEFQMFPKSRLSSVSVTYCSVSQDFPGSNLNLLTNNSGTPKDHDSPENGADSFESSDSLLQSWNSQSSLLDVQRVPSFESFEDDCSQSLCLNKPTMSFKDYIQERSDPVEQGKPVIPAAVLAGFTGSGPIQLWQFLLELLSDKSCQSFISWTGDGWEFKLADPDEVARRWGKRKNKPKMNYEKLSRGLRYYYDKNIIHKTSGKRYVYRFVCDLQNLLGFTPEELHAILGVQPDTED
# Method in brief: as §1
# SPDEF = target: T4, SPDEF (Homo sapiens, UniProt O95238 1-335)
# T4 sequence: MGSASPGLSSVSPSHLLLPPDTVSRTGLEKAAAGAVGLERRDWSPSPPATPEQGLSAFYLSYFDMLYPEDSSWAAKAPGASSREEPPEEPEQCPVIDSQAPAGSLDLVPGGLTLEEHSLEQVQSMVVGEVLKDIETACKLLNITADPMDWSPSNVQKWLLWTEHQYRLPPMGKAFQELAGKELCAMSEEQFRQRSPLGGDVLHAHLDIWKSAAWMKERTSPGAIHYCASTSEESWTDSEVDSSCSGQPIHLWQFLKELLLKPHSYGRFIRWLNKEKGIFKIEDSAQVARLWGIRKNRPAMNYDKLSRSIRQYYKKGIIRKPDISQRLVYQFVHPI
# Method in brief: as §1
# ETV7 = target: T5, ETV7 (Homo sapiens, UniProt Q9Y603 1-341)
# T5 sequence: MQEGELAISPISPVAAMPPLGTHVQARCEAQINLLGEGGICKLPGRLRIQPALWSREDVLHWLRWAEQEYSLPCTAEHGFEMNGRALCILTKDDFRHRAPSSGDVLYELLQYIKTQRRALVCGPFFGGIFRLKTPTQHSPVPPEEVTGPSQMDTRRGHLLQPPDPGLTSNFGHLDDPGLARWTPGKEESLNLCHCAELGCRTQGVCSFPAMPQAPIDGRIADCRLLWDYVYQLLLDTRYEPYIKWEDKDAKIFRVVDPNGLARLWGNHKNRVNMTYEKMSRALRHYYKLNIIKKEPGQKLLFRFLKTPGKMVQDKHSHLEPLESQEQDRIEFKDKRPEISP
# Method in brief: as §1
# ELF5 = target: T6, ELF5 (Homo sapiens, UniProt Q9UKW6-2 1-255)
# T6 sequence: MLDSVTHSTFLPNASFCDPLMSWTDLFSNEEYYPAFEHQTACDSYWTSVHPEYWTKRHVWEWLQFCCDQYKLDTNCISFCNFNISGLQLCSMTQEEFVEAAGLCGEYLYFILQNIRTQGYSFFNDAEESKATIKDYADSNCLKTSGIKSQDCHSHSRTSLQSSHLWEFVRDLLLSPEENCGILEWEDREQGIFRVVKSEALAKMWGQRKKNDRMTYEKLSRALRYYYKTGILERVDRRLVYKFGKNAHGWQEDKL
# Method in brief: as §1
# ETV3 = target: T7, ETV3 (Homo sapiens, UniProt P41162-2 1-143)
# T7 sequence: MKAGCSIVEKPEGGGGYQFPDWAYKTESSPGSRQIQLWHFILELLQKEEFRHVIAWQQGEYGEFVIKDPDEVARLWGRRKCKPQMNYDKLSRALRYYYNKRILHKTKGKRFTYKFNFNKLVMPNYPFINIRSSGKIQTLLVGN
# Method in brief: as §1
# ETV6 = ETV6 (Homo sapiens, UniProt P41212 1-452)
# Method in brief: as §1
# ETV6, sequence (P41212 whole entry): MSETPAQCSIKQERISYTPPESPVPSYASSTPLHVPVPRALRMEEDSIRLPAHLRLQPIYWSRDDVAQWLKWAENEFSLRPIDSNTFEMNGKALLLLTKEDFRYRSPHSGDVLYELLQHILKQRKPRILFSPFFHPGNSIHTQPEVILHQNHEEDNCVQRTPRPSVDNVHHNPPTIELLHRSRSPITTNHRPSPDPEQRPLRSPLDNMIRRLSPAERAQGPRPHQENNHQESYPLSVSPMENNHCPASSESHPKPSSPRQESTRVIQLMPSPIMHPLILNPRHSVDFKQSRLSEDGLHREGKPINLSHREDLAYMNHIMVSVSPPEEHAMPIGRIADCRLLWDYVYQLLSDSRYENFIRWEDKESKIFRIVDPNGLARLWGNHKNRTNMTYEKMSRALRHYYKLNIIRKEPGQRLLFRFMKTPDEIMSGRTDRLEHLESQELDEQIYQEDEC
Sequence,binding signal (ERF),binding signal (ETV3L),binding signal (ETS2),binding signal (SPDEF),binding signal (ETV7),binding signal (ELF5),binding signal (ETV3),binding signal (ETV6)
TCCGGT,"3.43 fold enrichment (6-mer frequency, TF over GST control)","3.57 fold enrichment (6-mer frequency, TF over GST control)","3.76 fold enrichment (6-mer frequency, TF over GST control)","5.35 fold enrichment (6-mer frequency, TF over GST control)","3.35 fold enrichment (6-mer frequency, TF over GST control)","4.56 fold enrichment (6-mer frequency, TF over GST control)","4.02 fold enrichment (6-mer frequency, TF over GST control)","4.04 fold enrichment (6-mer frequency, TF over GST control)"
TTTAAC,"1.28 fold enrichment (6-mer frequency, TF over GST control)","1.17 fold enrichment (6-mer frequency, TF over GST control)","1.16 fold enrichment (6-mer frequency, TF over GST control)","1.12 fold enrichment (6-mer frequency, TF over GST control)","1.07 fold enrichment (6-mer frequency, TF over GST control)","1.11 fold enrichment (6-mer frequency, TF over GST control)","1.21 fold enrichment (6-mer frequency, TF over GST control)","1.19 fold enrichment (6-mer frequency, TF over GST control)"
TCTCCC,"1.89 fold enrichment (6-mer frequency, TF over GST control)","1.61 fold enrichment (6-mer frequency, TF over GST control)","1.6 fold enrichment (6-mer frequency, TF over GST control)","1.6 fold enrichment (6-mer frequency, TF over GST control)","1.57 fold enrichment (6-mer frequency, TF over GST control)","1.7 fold enrichment (6-mer frequency, TF over GST control)","1.71 fold enrichment (6-mer frequency, TF over GST control)","1.76 fold enrichment (6-mer frequency, TF over GST control)"
ACGTTC,"1.28 fold enrichment (6-mer frequency, TF over GST control)","1.42 fold enrichment (6-mer frequency, TF over GST control)","1.3 fold enrichment (6-mer frequency, TF over GST control)","1.21 fold enrichment (6-mer frequency, TF over GST control)","1.42 fold enrichment (6-mer frequency, TF over GST control)","1.42 fold enrichment (6-mer frequency, TF over GST control)","1.18 fold enrichment (6-mer frequency, TF over GST control)","1.36 fold enrichment (6-mer frequency, TF over GST control)"
CTCGTT,"1.4 fold enrichment (6-mer frequency, TF over GST control)","1.43 fold enrichment (6-mer frequency, TF over GST control)","1.27 fold enrichment (6-mer frequency, TF over GST control)","1.27 fold enrichment (6-mer frequency, TF over GST control)","1.37 fold enrichment (6-mer frequency, TF over GST control)","1.44 fold enrichment (6-mer frequency, TF over GST control)","1.25 fold enrichment (6-mer frequency, TF over GST control)","1.23 fold enrichment (6-mer frequency, TF over GST control)"
CCTAGC,"1.26 fold enrichment (6-mer frequency, TF over GST control)","1.09 fold enrichment (6-mer frequency, TF over GST control)","1.11 fold enrichment (6-mer frequency, TF over GST control)","1.21 fold enrichment (6-mer frequency, TF over GST control)","1.18 fold enrichment (6-mer frequency, TF over GST control)","1.06 fold enrichment (6-mer frequency, TF over GST control)","1.16 fold enrichment (6-mer frequency, TF over GST control)","1.15 fold enrichment (6-mer frequency, TF over GST control)"
GATGAT,"1.5 fold enrichment (6-mer frequency, TF over GST control)","1.31 fold enrichment (6-mer frequency, TF over GST control)","1.23 fold enrichment (6-mer frequency, TF over GST control)","1.32 fold enrichment (6-mer frequency, TF over GST control)","1.36 fold enrichment (6-mer frequency, TF over GST control)","1.24 fold enrichment (6-mer frequency, TF over GST control)","1.39 fold enrichment (6-mer frequency, TF over GST control)","1.3 fold enrichment (6-mer frequency, TF over GST control)"
